Among the data in PubChem BioAssay (NCI) are growth values, retold here.

This is part of a sample that, as a whole, favours compounds with a hit. Of some 83,000 tested, about 20% had one in any assay.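 Cells were grown in 96-well plates and exposed to the test compound at a single concentration for 48 hours; results are reported as percent growth, with values below 10 considered active.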 A number with no mark means an inactive call. Active and inactive are the calls of the source.

Test systems include NCI-H23 lung; NCI-H226 lung; NCI-H322M lung; HOP-62 NSCLC; NCI-H460 lung; HOP-92 NSCLC; A549/ATCC NSCLC; 786-0 renal; COLO 205 colon; NCI-H522 lung.
Holding throughout (assay): NCI-60 one-dose screen, 48 h (100 = growth as untreated, 0 = no growth, -100 = all killed)
What all share (conditions): 10 µM unless noted

For the molecule `Cc1ccc(-c2nc3ccccn3c2/C=C2/C(=O)Nc3cc(Cl)ccc32)cc1`, the growth is 72.4% in the assay with NCI-H23 lung; 94.5% in the assay on NCI-H226 lung; 98% in the assay with NCI-H322M lung; 83.7% in the assay on HOP-62 NSCLC; 82.3% with NCI-H460 lung; 110% with HOP-92 NSCLC. Besides, the growth in the assay with A549/ATCC NSCLC was 90.6%; in the assay with 786-0 renal, 92.7%; in the assay with COLO 205 colon it was 84%.

Take `COc1ccc(CCn2cncc2-c2c[nH]c3ccccc23)cc1`: the growth is 82% in the assay with NCI-H23 lung; 81.3% with NCI-H226 lung; 92.8% in the assay on NCI-H322M lung; 72.8% in the assay with HOP-62 NSCLC; 92.5% with NCI-H460 lung; 60.7% in the assay on HOP-92 NSCLC. For the same molecule, the growth is 99.2% in the assay on A549/ATCC NSCLC and 96.9% in the assay on COLO 205 colon.

For `O=S(=O)(NCCNc1nccc(-c2c(-c3cccc(O)c3)nc3occn23)n1)c1ccc(Cl)cc1`, the growth in the assay with NCI-H23 lung was 103%; with NCI-H226 lung, 109%; with NCI-H322M lung, 112%; with HOP-62 NSCLC, 120%; in the assay with NCI-H460 lung it was 102%; in the assay on HOP-92 NSCLC it was 115%. Also, the figures for the growth in the assay on A549/ATCC NSCLC, in the assay on 786-0 renal and in the assay on COLO 205 colon were 101%, 109% and 32.7%, respectively.

With `CN(C)CCC(=O)c1ccc([N+](=O)[O-])cc1`, the growth in the assay with NCI-H23 lung is 109%; in the assay on NCI-H226 lung it was 94.8%; with NCI-H322M lung it was 104%; in the assay on HOP-62 NSCLC, 98.6%; with NCI-H460 lung, 107%; in the assay with HOP-92 NSCLC, 89.2%. Further, the growth in the assay with A549/ATCC NSCLC is 109%; in the assay on COLO 205 colon, 107%.

For `O=[N+]([O-])CC(c1ccccc1F)c1c[nH]c2ccccc12` (stereo unspecified), the growth in the assay with NCI-H23 lung is 82.5%; in the assay with NCI-H226 lung, 81.9%; in the assay with NCI-H322M lung, 96%; in the assay on HOP-62 NSCLC it was 69%; in the assay with NCI-H460 lung, 94.8%; in the assay on HOP-92 NSCLC it was 80.9%. The values for the growth in the assay on A549/ATCC NSCLC, in the assay with 786-0 renal and in the assay with COLO 205 colon were 70%, 87.7% and 80.4%, respectively.

On to `CN1C(=O)NC(c2ccc3c(c2)OCO3)C=C1c1ccccc1` (stereo unspecified), for which the growth with NCI-H23 lung was 96.3%; in the assay with NCI-H226 lung, 103%; in the assay with NCI-H322M lung it was 92.4%; in the assay with HOP-62 NSCLC, 91.3%; with NCI-H460 lung it was 97.6%; in the assay with HOP-92 NSCLC it was 93.9%. Besides, the results for the growth with A549/ATCC NSCLC, in the assay with 786-0 renal and in the assay on COLO 205 colon were 91.1%, 83% and 107%, respectively.

As for `CCOC(=O)c1cc(C(=O)c2ccc(OC)c(OC)c2)n2ccc(/C=C/c3cc[n+](CC(=O)c4ccc(OC)c(OC)c4)cc3)cc12`, the growth is 93.5% in the assay with NCI-H23 lung; 99.2% with NCI-H226 lung; 99% in the assay on NCI-H322M lung; 101% in the assay on HOP-62 NSCLC; 98.6% in the assay on NCI-H460 lung; 110% in the assay with HOP-92 NSCLC. Moreover, the growth in the assay with NCI-H522 lung was 85.5%; in the assay with A549/ATCC NSCLC it was 95.9%; in the assay with COLO 205 colon, 114%.

For `CCc1c(Cl)nc(N)nc1Nc1ccc(C)c(C)c1`, the growth in the assay on NCI-H23 lung is 96.9%; in the assay with NCI-H226 lung it was 83.5%; with NCI-H322M lung, 110%; with HOP-62 NSCLC it was 92.7%; in the assay on NCI-H460 lung, 80.7%; in the assay on HOP-92 NSCLC, 112%. Further, the figures for the growth in the assay with A549/ATCC NSCLC, in the assay with 786-0 renal and in the assay on COLO 205 colon were 99.3%, 101% and 106%, respectively.

`COc1ccc(C(=O)c2cc(OC)c(OC)c(OC)c2)cc1O`: the growth in the assay on NCI-H23 lung was 27.7%; in the assay on NCI-H226 lung, 84.6%; with NCI-H322M lung it was 43.7%; in the assay with HOP-62 NSCLC, 22.7%; in the assay on NCI-H460 lung, 2.85% (active); in the assay on HOP-92 NSCLC it was 51.5%. In addition, the growth was 17.8% with A549/ATCC NSCLC and 41.9% with COLO 205 colon.

Take `O=C1Nc2cc(-c3cccc([N+](=O)[O-])c3)ccc2/C1=C/c1ccc[nH]1`: the growth in the assay on NCI-H23 lung was 48.4%; in the assay with NCI-H226 lung, 50.6%; in the assay on NCI-H322M lung it was 58.3%; in the assay on HOP-62 NSCLC it was 76.4%; in the assay with NCI-H460 lung, 47.6%; with HOP-92 NSCLC, 72.5%. The results for the growth in the assay with A549/ATCC NSCLC, in the assay with 786-0 renal and in the assay with COLO 205 colon were 101%, 107% and 85.9%, respectively.

Consider `C=C1C(=O)O[C@H]2[C@H]1CC/C(COC(=O)NCc1c[nH]c3ccc(Cl)cc13)=C\CC[C@@]1(C)O[C@@H]21`, for which the growth was 34.8% in the assay with NCI-H23 lung; 6.61% (active) in the assay on NCI-H226 lung; 76.2% with NCI-H322M lung; 60.5% in the assay with HOP-62 NSCLC; 18% in the assay on NCI-H460 lung; -35.7% (active) with HOP-92 NSCLC. Also, the results for the growth with A549/ATCC NSCLC, with 786-0 renal and with COLO 205 colon were 55.8%, -61.8% (active) and -59.3% (active), respectively.

In the case of `O=C(CCN1CCCC1)Nc1ccc2c(NCCCCc3ccccc3)c3ccccc3nc2c1`, the growth in the assay with NCI-H23 lung is -57.9% (active); in the assay on NCI-H226 lung it was 63.1%; with NCI-H322M lung it was -24.8% (active); in the assay with HOP-62 NSCLC it was -46.6% (active); with NCI-H460 lung it was -69% (active); with HOP-92 NSCLC it was -2.02% (active). Besides, the growth was -45.5% (active) in the assay with A549/ATCC NSCLC, 15% with 786-0 renal and -47.1% (active) with COLO 205 colon.

For the molecule `NS(=O)(=O)c1ccc(CCN2C(=O)c3cc(Cl)c(Cl)cc3C2=O)cc1`, the growth in the assay on NCI-H23 lung is 105%; with NCI-H226 lung it was 106%; with NCI-H322M lung, 97.8%; in the assay with HOP-62 NSCLC, 102%; in the assay with NCI-H460 lung, 109%; in the assay with HOP-92 NSCLC, 104%. The growth with A549/ATCC NSCLC is 105%; in the assay with 786-0 renal, 96.7%; in the assay on COLO 205 colon, 115%.

Regarding `CCOC(=O)c1cc(C(=O)c2ccc(OC)c(OC)c2)n2c1ccc1ccccc12`, the growth in the assay with NCI-H23 lung was 86.2%; in the assay on NCI-H226 lung, 80.7%; with NCI-H322M lung, 101%; with HOP-62 NSCLC, 85%; in the assay on NCI-H460 lung, 99.2%; with HOP-92 NSCLC, 83.3%. The growth with A549/ATCC NSCLC was 98.3%; in the assay on COLO 205 colon, 112%.

Consider `CCCOc1ccc(/C=N/Nc2cc(C)nc3ccc(Br)cc23)cc1`, for which the growth in the assay with NCI-H23 lung was 86.9%; with NCI-H226 lung, 93.3%; in the assay on NCI-H322M lung it was 94.5%; in the assay on HOP-62 NSCLC, 92.7%; in the assay with NCI-H460 lung, 70.5%; in the assay on HOP-92 NSCLC, 67.9%. Moreover, the growth was 94.6% in the assay on A549/ATCC NSCLC, 100% with 786-0 renal and 44.8% in the assay with COLO 205 colon.
